Data reported in ChEMBL document CHEMBL1157539, “Thousands of chemical starting points for antimalarial lead identification” (Nature, 2010).

Assays:
Type in all cases: functional
[1] = test system: Plasmodium falciparum; experiment: GSK_TCMDC: Inhibition of Plasmodium falciparum 3D7 in whole red blood cells, using parasite LDH activity as an index of growth. Test compounds present at 2uM
[2] = test system: Plasmodium falciparum; experiment: GSK_TCMDC: Inhibition of Plasmodium falciparum Dd2 in whole red blood cells, using parasite LDH activity as an index of growth. Test compounds present at 2uM
[3] = test system: HepG2; experiment: GSK_TCMDC: Percent inhibition of human HepG2 cell line. Test compounds present at 10uM.

Cc1ccc(-n2cc(CNCC3CCN(CCO)CC3)c(-c3ccc(F)cc3)n2)cc1 gave an Inhibition [1] of 91%, an Inhibition [2] of 18% and an Inhibition [3] of 29%.

With Cc1ccc(-n2c(C)nc3c(Nc4ccc(-c5ccncc5)cc4)ncnc32)c(C)c1 the Inhibition [1] was 99%, the Inhibition [2] was 99% and the Inhibition [3] was 38%.

CS(=O)(=O)c1cccc(-c2cnc(N)c3cc(-c4cccc(F)c4)ccc23)c1 showed an Inhibition [1] of 97%, an Inhibition [2] of 13% and an Inhibition [3] of 45%.

With CC(=O)Oc1c(C2CCN(CCCCNC(=O)c3ccc(NC(=O)c4ccc(Cl)cc4)cc3)CC2)ccc2ccccc12 the Inhibition [1] was 100%, the Inhibition [2] was 92% and the Inhibition [3] was 24%.

COc1ccc(CCNCC(O)COc2nccc3c(S(=O)(=O)N4CCCNCC4)cccc23)cc1OC.Cl (centres undefined) gave an Inhibition [1] of 96%, an Inhibition [2] of 0% and an Inhibition [3] of 59%.

CC1CCC(NCc2ccc3c(CNC4CCC(C)CC4)c(O)ccc3c2O)CC1.Cl (centres undefined) showed an Inhibition [1] of 100%, an Inhibition [2] of 99% and an Inhibition [3] of 4%.

For O=C(NCc1ccccc1[S+]([O-])c1ccccc1CO)C(F)(F)F (centres undefined), the Inhibition [1] was 98%, the Inhibition [2] was 2% and the Inhibition [3] was 50%.

Compound CCN(CC)CCCNCc1ccc(-c2ccc(C(F)(F)F)cc2)cc1 has an Inhibition [1] of 95%, an Inhibition [2] of 35% and an Inhibition [3] of 53%.

For O=C(Nc1cccc(-c2nn3ncccc3c2-c2ccnc(Nc3cccc(-c4cnco4)c3)n2)c1)c1c(F)cccc1F, the Inhibition [1] was 97%, the Inhibition [2] was 98% and the Inhibition [3] was 96%.

In the case of Nc1nc2c(c(=O)[nH]1)CN(S(=O)(=O)c1ccc(C(=O)N[C@@H](CCC(=O)O)C(=O)O)cc1)CC2, the Inhibition [1] is reported as 95%, the Inhibition [2] is reported as 96% and the Inhibition [3] is reported as 49%.

In the case of CCCCN1Cc2c(n(CC(=O)Nc3ccccc3)c3cc(-c4ccccc4)nn3c2=O)C1=O, the Inhibition [1] is reported as 92%, the Inhibition [2] is reported as 60% and the Inhibition [3] is reported as 1%.

CS(=O)(=O)NCCCNCc1cccc(-c2cccc(-c3nc4cc(F)ccc4[nH]3)c2)c1.O=C(O)C(F)(F)F gave an Inhibition [1] of 100%, an Inhibition [2] of 5% and an Inhibition [3] of 4%.

Work on NC(=O)c1cccc(CNC(=O)NC[C@H]2CN(Cc3ccc(Cl)c(Cl)c3)CCO2)c1 yielded an Inhibition [1] of 98%, an Inhibition [2] of 65% and an Inhibition [3] of 0%.

In the case of O=C(NC1CC1)c1cnc(N2CCC(COc3cccc(F)c3)CC2)c(Cl)c1, the Inhibition [1] is reported as 89%, the Inhibition [2] is reported as 87% and the Inhibition [3] is reported as 1%.

Compound Clc1ccc(-c2cnc3ccc(NCc4ccncc4)nn23)cc1 has an Inhibition [1] of 98%, an Inhibition [2] of 98% and an Inhibition [3] of 25%.

In the case of CC(C)Sc1nc2c(c(=O)n1CCc1ccccc1)C1(CCCC1)Cc1ccccc1-2, the Inhibition [1] is reported as 100%, the Inhibition [2] is reported as 88% and the Inhibition [3] is reported as 0%.

Work on CN1CCN(CC(=O)Nc2ccc(-c3ccc(-c4nc5cc(C(F)(F)F)ccc5[nH]4)cc3)cc2)CC1 yielded an Inhibition [1] of 100%, an Inhibition [2] of 98% and an Inhibition [3] of 43%.

For COc1ccc(CCNC(=O)c2cnc3c(c2)nc(-c2c[nH]c(-c4ccccc4)n2)n3CCc2c[nH]cn2)cc1, the Inhibition [1] was 96%, the Inhibition [2] was 70% and the Inhibition [3] was 16%.

CCn1c(CN2CCC(C)CC2)nc2cc(NC(=O)c3cccs3)ccc21 showed an Inhibition [1] of 91%, an Inhibition [2] of 95% and an Inhibition [3] of 40%.

CC(=NNC(N)=O)C1=C(O)C(c2ccccc2)N(C2CCCCC2)C1=O (centres undefined) showed an Inhibition [1] of 93%, an Inhibition [2] of 96% and an Inhibition [3] of 59%.

Work on O=C(Nc1ccc(Cl)c(Cl)c1)Nc1ccc2c(c1)CCNCC2.O=C(O)C(F)(F)F yielded an Inhibition [1] of 86%, an Inhibition [2] of 37% and an Inhibition [3] of 13%.

O=C(O)C(F)(F)F.c1cc(CN2CCCCC2)cc(-c2ccc(-c3nc4ccccc4[nH]3)cc2)c1 showed an Inhibition [1] of 100%, an Inhibition [2] of 88% and an Inhibition [3] of 9%.

Work on COc1ccc(Nc2nccc(N3CCC(NC(=O)c4cc5ccccc5s4)C3)n2)cc1 (centres undefined) yielded an Inhibition [1] of 99%, an Inhibition [2] of 86% and an Inhibition [3] of 1%.

In the case of Nc1nc(N)c2c(ccc3c2ccn3CCCCO)n1, the Inhibition [1] is reported as 93%, the Inhibition [2] is reported as 49% and the Inhibition [3] is reported as 61%.

CCCCOc1cc2ncc(C(=O)OCC)c(O)c2cc1OCCCC showed an Inhibition [1] of 97%, an Inhibition [2] of 96% and an Inhibition [3] of 0%.

COc1ccc2nccc([C@@H](O)CN3CCC(NCc4ccc(OC)c(NC(C)=O)c4)CC3)c2c1 was tested, and the Inhibition [1] was 90%, the Inhibition [2] was 0% and the Inhibition [3] was 0%.

Work on CCOc1c(CNCCCNc2cc(O)c3ccccc3n2)cc(Br)cc1OC yielded an Inhibition [1] of 80%, an Inhibition [2] of 18% and an Inhibition [3] of 10%.

Compound Fc1ccc2[nH]c3c(NCCCN4CCOCC4)ncnc3c2c1 has an Inhibition [1] of 98%, an Inhibition [2] of 2% and an Inhibition [3] of 14%.

With Cc1c(Cl)cccc1S(=O)(=O)Nc1cccc(CCN2CCC(N3CCCCC3)CC2)c1 the Inhibition [1] was 100%, the Inhibition [2] was 82% and the Inhibition [3] was 38%.

In the case of Clc1ccc2c(Cl)c(CNCCCNc3nc4ccccc4[nH]3)[nH]c2c1, the Inhibition [1] is reported as 100%, the Inhibition [2] is reported as 7% and the Inhibition [3] is reported as 38%.

Compound COc1cccc(CNC(=O)c2cccc(-c3cccc(CN4CCC(N5CCCC5)CC4)c3)n2)c1.O=C(O)C(F)(F)F has an Inhibition [1] of 100%, an Inhibition [2] of 76% and an Inhibition [3] of 22%.

Cc1c[nH]c2ccc(/C=C/C(=O)NC3CCC(CCN4CCc5ccc(C#N)cc5CC4)CC3)cc12.Cl (centres undefined) was tested, and the Inhibition [1] was 100%, the Inhibition [2] was 91% and the Inhibition [3] was 9%.

For O=C(/C=N/O)Nc1ccccc1[N+](=O)[O-], the Inhibition [1] was 99%, the Inhibition [2] was 0% and the Inhibition [3] was 0%.

COC(=O)c1ccc(Nc2nccc(Nc3ccc(Oc4ccccc4)cc3)n2)cc1.Cl gave an Inhibition [1] of 93%, an Inhibition [2] of 15% and an Inhibition [3] of 0%.

In the case of CS(=O)(=O)CCNCc1ccc(-c2cc3c(Nc4ccc(OCc5cccc(F)c5)c(Cl)c4)ncnc3s2)[nH]1, the Inhibition [1] is reported as 99%, the Inhibition [2] is reported as 95% and the Inhibition [3] is reported as 5%.

CNC(=O)C1Cc2c([nH]c3ccc(Br)cc23)C2(CCN(CCc3ccccc3)CC2)N1 (centres undefined) gave an Inhibition [1] of 100%, an Inhibition [2] of 60% and an Inhibition [3] of 15%.

CCCCCCCN1CCC(NC(=O)Nc2ccnc3ccc(OC)cc23)C(C(=O)OCC)C1.O=C(O)C(=O)O (centres undefined) gave an Inhibition [1] of 100%, an Inhibition [2] of 73% and an Inhibition [3] of 11%.

CC(C)Oc1ccc2c(c1)OC(c1ccccc1)(C(F)(F)F)NC2=O (centres undefined) gave an Inhibition [1] of 100%, an Inhibition [2] of 98% and an Inhibition [3] of 0%.

Work on CC(NCCC1CCC(NC(=O)N[C@H](C)C(O)(c2ccccc2)c2ccccc2)CC1)c1cccc2ccccc12 (some centres undefined) yielded an Inhibition [1] of 86%, an Inhibition [2] of 58% and an Inhibition [3] of 43%.

N#Cc1cccc(NC(=O)Nc2cccc(-c3cccc(-c4nc5ccccc5[nH]4)c3)c2)c1 gave an Inhibition [1] of 100%, an Inhibition [2] of 96% and an Inhibition [3] of 46%.

Compound N#Cc1ccc(N2CCN(Cc3ccc(-c4cccc(-c5nc6ccccc6[nH]5)c4)cc3)CC2)nc1.O=C(O)C(F)(F)F has an Inhibition [1] of 95%, an Inhibition [2] of 29% and an Inhibition [3] of 33%.

For O=C(NC1CCCCC1)C(c1cccs1)N(CCc1ccccc1)C(=O)c1ccco1 (centres undefined), the Inhibition [1] was 92%, the Inhibition [2] was 63% and the Inhibition [3] was 0%.

COc1ccc(C2CC(c3cccs3)=NN2C(=O)CNc2cccc(C#N)c2)cc1OC (centres undefined) showed an Inhibition [1] of 87%, an Inhibition [2] of 35% and an Inhibition [3] of 8%.

For Cc1ccc(-c2noc(=O)n2CC(=O)Nc2ccccc2-c2ccccc2)cc1, the Inhibition [1] was 100%, the Inhibition [2] was 86% and the Inhibition [3] was 0%.

COc1ccc(-c2csc3ncnc(Cl)c23)cc1 was tested, and the Inhibition [1] was 96%, the Inhibition [2] was 97% and the Inhibition [3] was 0%.

Work on CC(=O)Nc1nc(C(=O)Nc2ccc(-c3cccc(-c4nc5cc(C(F)(F)F)ccc5[nH]4)c3)cc2)cs1 yielded an Inhibition [1] of 100%, an Inhibition [2] of 97% and an Inhibition [3] of 79%.

In the case of COc1ccc(C2CC(=O)C3=C(C2)NC(C)=C(C(=O)OC(C)C)C3c2ccc(O)cc2)cc1OC (centres undefined), the Inhibition [1] is reported as 99%, the Inhibition [2] is reported as 98% and the Inhibition [3] is reported as 0%.

CC(C)[C@H](NC(=O)c1ccc(O)c(-c2ccc(Cl)c(Cl)c2)c1)C(=O)NCCN(C)C showed an Inhibition [1] of 92%, an Inhibition [2] of 1% and an Inhibition [3] of 0%.

In the case of CCCCCCc1cc(Oc2c(I)cc(C[C@H](N)C(=O)O)cc2I)ccc1O, the Inhibition [1] is reported as 97%, the Inhibition [2] is reported as 0% and the Inhibition [3] is reported as 0%.

Work on CS(=O)(=O)O.FC(F)(F)COc1c(CCNCCCCNCCc2ccc3ccccc3c2OCC(F)(F)F)ccc2ccccc12 yielded an Inhibition [1] of 100%, an Inhibition [2] of 97% and an Inhibition [3] of 99%.

Compound CN(CCO)Cc1ccc(-c2ccc(NS(=O)(=O)c3cccc4cccnc34)cc2)cc1.O=C(O)C(F)(F)F has an Inhibition [1] of 99%, an Inhibition [2] of 84% and an Inhibition [3] of 28%.

With COc1ccc2nc3cc(Cl)ccc3c(NCCN(C)C)c2c1 the Inhibition [1] was 100%, the Inhibition [2] was 100% and the Inhibition [3] was 4%.

Work on O=C(c1ccc(Cl)cc1)N1CCOC(CCN2CCC(c3ccccc3)CC2)(c2ccc(Cl)c(Cl)c2)C1 (centres undefined) yielded an Inhibition [1] of 98%, an Inhibition [2] of 68% and an Inhibition [3] of 19%.

In the case of Cc1cc(NS(=O)(=O)c2cccc(C(C)N3CCC(N4CCCC4)CC3)c2)ccc1C(C)C (centres undefined), the Inhibition [1] is reported as 100%, the Inhibition [2] is reported as 53% and the Inhibition [3] is reported as 30%.

Cl.Oc1ccc(Cc2ccccc2)cc1CNC1CCCCC1 gave an Inhibition [1] of 96%, an Inhibition [2] of 98% and an Inhibition [3] of 30%.

CCN(CC)CCCOC(=O)c1ccc2c(c1)-c1ccc(C(=O)OCCCN(CC)CC)c3cccc-2c13.Cl was tested, and the Inhibition [1] was 98%, the Inhibition [2] was 96% and the Inhibition [3] was 22%.

CCCNCc1ccc(-c2ccc(CN(CCOC)C(=O)CC3CCCC3=O)cc2)nc1.O=C(O)C(F)(F)F (centres undefined) showed an Inhibition [1] of 93%, an Inhibition [2] of 9% and an Inhibition [3] of 5%.

CS(=O)(=O)N1CC2(CCN(CCC(NC(=O)NCc3ccccc3Cl)c3ccc(Cl)c(Cl)c3)CC2)c2ccccc21 (centres undefined) gave an Inhibition [1] of 85%, an Inhibition [2] of 98% and an Inhibition [3] of 12%.

COc1ccc(Nc2nccc(NCCNC(=O)Nc3cc(C)ccc3C)n2)cc1 was tested, and the Inhibition [1] was 85%, the Inhibition [2] was 0% and the Inhibition [3] was 10%.

With CC(C)CN1CCC(COc2ccc3ncn(-c4cc(O[C@H](C)c5ccccc5C(F)(F)F)c(C(N)=O)s4)c3c2)CC1 the Inhibition [1] was 97%, the Inhibition [2] was 86% and the Inhibition [3] was 46%.

Compound Cc1ccc(CN2CCCN(Cc3ccc(C(=O)Nc4ccc(Cl)cc4)cc3)CC2)s1.O=C(O)C(F)(F)F has an Inhibition [1] of 85%, an Inhibition [2] of 5% and an Inhibition [3] of 53%.

COc1cccc(CCN(Cc2ccccc2-c2ccc(CNC3CC(C)(C)NC(C)(C)C3)cc2)C(=O)NC2CCCCC2)c1.Cl gave an Inhibition [1] of 100%, an Inhibition [2] of 99% and an Inhibition [3] of 97%.

Compound COc1ccc(Cn2c(Nc3cccc(C(F)(F)F)c3)nc3cc(C(=O)NCCN4CCCC4)ccc32)cc1Cl has an Inhibition [1] of 97%, an Inhibition [2] of 54% and an Inhibition [3] of 11%.
